G9a block: blocks human histone lysine methyltransferase G9a. Q96KQ7. G9a H3K9 monomethylation, AlphaScreen, 2 h. Potency, µM (series often up to 102 µM), inactives show top-dose activity, negative = inhibition, actives largely listed as inhibitors. 350,000 compounds, 8.8% hits. AID 504332; also: % is scaled to controls: 0 for no effect and ±100 for the full control effect; nearly all actives have a fitted effect of over 75% in size
Target sequence (Q96KQ7 913-1193 limits assumed): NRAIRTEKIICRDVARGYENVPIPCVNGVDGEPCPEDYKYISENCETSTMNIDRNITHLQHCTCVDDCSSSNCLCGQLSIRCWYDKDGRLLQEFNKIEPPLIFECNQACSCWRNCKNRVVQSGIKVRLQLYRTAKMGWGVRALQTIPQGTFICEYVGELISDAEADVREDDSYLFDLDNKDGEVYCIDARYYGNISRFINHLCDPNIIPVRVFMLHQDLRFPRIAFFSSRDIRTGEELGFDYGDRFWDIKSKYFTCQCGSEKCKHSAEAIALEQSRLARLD
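Chemiluminescent proximity detection of H3K9 monomethylation, read after 10 min bead incubation in the dark. Reaction: 20 nM G9a, 500 nM biotin-H3K9 peptide, 20 uM SAM cofactor, 2 h, room temperature, following 15 min enzyme-compound preincubation.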
GLS inhibitor: inhibitors of human glutaminase (GLS) | O94925 | GLS enzymatic activity, qHTS titration | Potency, µM (doses to about 45.5 µM), for the others: top-dose activity change, negative = inhibition, actives largely listed as inhibitors | 410,000 compounds, 0.21% hits; also: % is scaled to controls: 0 for no effect and ±100 for the full control effect
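Two-point fluorescence kinetic (t0, 30 min RT) for hKGA; glutamate detected via glutamate oxidase–HRP–Amplex Red. Substrate: 1 mM L-glutamine solution; buffer 45 mM KH2PO4, pH 8.2.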
BAZ2B inh: BAZ2B (human) inhibition | Q9UIF8 | AlphaScreen BAZ2B-H3K14Ac peptide displacement | Potency, µM (top dose mostly 114 µM), inactives show at the top dose activity change, negative = inhibition, hits mostly inhibitors | 360,000 compounds, 4.4% hits | AID 504333; also: % is scaled to controls: 0 for no effect and ±100 for the full control effect; nearly all actives have a fitted effect of over 60% in size
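AlphaScreen displacement: compounds (up to 110uM) incubated 30 min at room temperature with a preformed 50 nM BAZ2B/50 nM biotinylated H3K14Ac peptide complex in PBS pH 7.4 with Tween-20. Donor and acceptor beads at 10 ug/mL final added, 20 min light-protected before reading.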
HP1b chromo inh: inhibitors of HP1-beta chromodomain binding to methylated histone tails; 390,000 compounds, 0.56% hits; P83916; Potency, µM (titrated, usually from 114 µM), for the others: at the highest dose activity change, negative = inhibition, most hits filed as inhibitors; AlphaScreen HP1-beta / biotin-H3K9me3 peptide binding; also: nearly all actives have a fitted effect of over 70% in size
Target sequence (P83916 whole entry, looked up): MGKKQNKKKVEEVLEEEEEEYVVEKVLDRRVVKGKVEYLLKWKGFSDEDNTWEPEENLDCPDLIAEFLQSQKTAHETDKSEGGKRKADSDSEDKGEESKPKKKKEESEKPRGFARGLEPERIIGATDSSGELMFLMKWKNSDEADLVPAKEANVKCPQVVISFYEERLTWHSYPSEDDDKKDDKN
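Compound inhibition of the preformed complex between 50 nM HP1-beta and 50 nM biotinylated H3K9me3 peptide was read by AlphaScreen. Buffer was PBS pH 7.4 with 0.01% Tween-20. Incubations ran 30 min at room temperature, with 10 ug/mL donor/acceptor beads.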
JMJD2A Tudor inh: JMJD2A Tudor domain (human) inhibition; O75164; Potency, µM (highest dose often 114 µM), for the others: at the top dose activity change, negative = inhibition, hits mostly inhibitors; 390,000 compounds, 4.4% hits; AlphaScreen JMJD2A-Tudor / H3K4me3 peptide binding; also: % is scaled to controls: 0 for no effect and ±100 for the full control effect; nearly all actives have a fitted effect of over 50% in size
An asterisk follows results filed as active; u = inconclusive; x = no result given; [ ] = dose if it differs, or a comment. Sampled rows, rich in hits. Any-hit rate of the full collection: about 10%. Calls follow the shape of the dose curve; as a rule, active = well fitted curve in the direction sought with a large enough effect; inconclusive = small, poorly fitted or top-dose-only effect, or another doubt; inactive = no such curve, though single readings can be large; an effect the other way counts as inactive or inconclusive. Potency is read from the fitted curve at half-maximal effect.

SMILES	G9a block	GLS inhibitor	BAZ2B inh	HP1b chromo inh	JMJD2A Tudor inh
Cc1nnc(NCC=Cc2ccccc2)s1	x	4%	x	x	x
COc1cccc(N2CCN(C3CC(=O)N(c4ccc(Cl)c(Cl)c4)C3=O)CC2)c1 (stereo not given)	u	21%	u	14%	-23%[57.1 µM]
CC1CN(CCc2ccccc2)C(C)C/C1=N/O (stereo not given)	x	1%	x	52%	-21%
O=C(NC(=S)Nc1nc(-c2cccc([N+](=O)[O-])c2)cs1)c1cc(Cl)ccc1Cl	x	-4%	-12%	-7%	-18%
O=C(Cn1c2ccccc2c(=O)c2ccccc21)N/N=C/c1ccc(N2CCCC2)c([N+](=O)[O-])c1	-27%	2%	8%	-1%	-25%
C(=N\N=C\c1ccccn1)/c1ccccn1	2%	-9%	50µM*	59%	u
Cc1ccc(CNC(=O)c2ccc3nc(SCc4ccc(F)cc4)[nH]c3c2)cc1	7.9µM*	2%	40µM*	u	7.9µM*
O=c1[nH]c2cc3c(cc2cc1CN(Cc1cccnc1)Cc1nnnn1Cc1ccco1)OCCO3	u	-16%	u	6%	u
Cc1cc(C(=O)NNc2c(Cl)cccc2Cl)no1	28µM*	56%	-2%	42%	9%
C=CCn1c(SCC(=O)c2ccccc2)nnc1-c1cc2ccccc2o1	50µM*	9%	-4%	27%	-17%
O/N=C/c1cn(-c2ccccc2)nn1	6%	2%	-2%	57%	8%
CC1(c2nnc(-c3ccccc3)o2)CC(c2ccccc2)=NO1 (stereo not given)	x	0%	x	53%	-1%
O=C(Nc1nc(-c2ccccn2)cs1)c1ncc(Cl)c(Cl)c1Cl	x	-3%	-6%	29%	-25%
COc1cc(/C=N/Nc2nc3c(c(=O)n(C)c(=O)n3C)n2Cc2ccccc2)ccc1OC(=O)c1ccco1	13%[59 µM]	21%	-29%	8%	-21%
C[C@@H]1O[C@@H](OC[C@H]2O[C@@H](Oc3c(-c4ccc(O)c(O)c4)oc4cc(O)cc(O)c4c3=O)[C@H](O)[C@@H](O)[C@@H]2O)[C@H](O)[C@H](O)[C@H]1O	u	72%	-15%	101%	-14%
COc1ccc(C(=S)N2CCCCCC2)cc1	6.3µM*	-7%	3%	u	89µM*
COc1ccc(Nc2c3c(nc4ccc(NC(=O)/C=C/c5cccc(OC)c5OC)cc24)CCCC3)cc1OC	11µM*	2%	10µM*	u	14µM*
Cn1nc(C(=O)NCc2ccccc2)c2ccccc2c1=O	-30%[12.7 µM]	-5%	-29%	41%	-7%
COc1ccc(C2Nc3ccccc3C(=O)N2Cc2ccco2)cc1OC (stereo not given)	x	x	x	u	-20%[57.1 µM]
COc1cccc(-n2c(SCC(=O)Nc3cc(C)on3)nc3c([nH]c4ccccc43)c2=O)c1	40µM*	4%	-21%	37%	-17%
COc1ccc(CCC(=O)Nc2nc(-c3ccncc3)cs2)cc1	8.9µM*	x	-7%	x	x
CCc1noc(C)c1C(=O)Nc1nc2c(C)cccc2s1	-43%	0%	9%	17%	-14%
CC12CCC(C(=O)Nc3cc(F)ccc3F)(CC1=O)C2(C)C (stereo not given)	14%[12.7 µM]	-8%	-12%	34%	-13%
O=C(Nc1ccc2nc3n(c(=O)c2c1)CCCCC3)C(=O)N1CCN(c2ccc(F)cc2)CC1	0%	u	-20%	u	20µM*
O=C(C1=C(O)C(=O)N(CCCn2ccnc2)C1c1ccccc1)c1ccco1 (stereo not given)	x	17%	-18%	28%	-9%
SMILES	G9a block	GLS inhibitor	BAZ2B inh	HP1b chromo inh	JMJD2A Tudor inh
Cc1cccc(NC(=O)CSc2nnc(NC(=O)CN3CCCCC3)s2)c1	16%[59 µM]	x	4%	x	x
COc1ccc(NS(=O)(=O)c2ccc(NC(=S)NC(=O)c3ccc(Br)cc3)cc2)nn1	18µM*	28%	u	-33%	u
O=C(CCCN=C1NS(=O)(=O)c2ccccc21)OCc1ccccc1	45µM*	-3%	2%	25%	-2%
Cc1ccc(C)c(Cn2c3ccccc3c3cnn(CC(=O)NCCCN4CCOCC4)c(=O)c32)c1	12%	21%	-21%	28%	-28%
Cc1ccc(C(=O)C[n+]2cc(-c3ccc(C)cc3)n3c2CCCCC3)cc1	u	4%	31%	7%	-13%
N#CCSc1nc2ccccc2c(=O)n1CCCC(=O)NCC1CCCO1 (stereo not given)	-5%	1%	-19%	33%	-10%
C=CCn1c(CSCc2ccccc2)nnc1SCC(=O)N1CCN(c2ccccc2)CC1	25µM*	2%	-29%	15%	-19%
CC1(C(=O)NCc2cccc3ccccc23)CCN1Cc1ccc(OC(F)(F)F)cc1 (stereo not given)	x	-1%	x	x	x
CC1C(=O)N2CCCc3cc(NS(=O)(=O)c4ccc(F)cc4)cc1c32 (stereo not given)	50µM*	16%	-2%	-13%	-13%
CCCN1C(=O)/C(=C\C=C2/Sc3ccccc3N2CCO)SC1=S	u	0%	-28%	3%	-10%
Cc1ccc(C(=O)OCC(=O)Nc2ncc(Cl)cc2Cl)cc1NC(=O)c1ccco1	45µM*	-7%	-30%	14%	u
CC1CCCCN1C(=O)c1cc(Cl)ccc1[N+](=O)[O-] (stereo not given)	-3%	6%	4%	38%	-5%[57.1 µM]
NC(=S)Nc1cccc2cnccc12	-7%[59 µM]	25%	-2%	25%	-7%
CCCn1c(N2CCN(CC(=O)c3c[nH]c4ccccc34)CC2)nc2c1c(=O)[nH]c(=O)n2C	u	12%	17%	14%	45µM*
C#CCCC(=O)c1ccccc1/C=[N+](\[O-])c1ccccc1	0%[0.501 µM]	0%	-9%	9%	u
CCN(CC)S(=O)(=O)c1cc(C)c(C)cc1OCC(=O)NC1CCCC1	x	0%	3%	6%	-15%
CCCCc1c(C)[nH]c(=S)[nH]c1=O	-8%	-18%	-8%	42%	-9%
NCCS	14µM*	-4%	4%	u	-12%
CCOC(=O)c1c(C)c(C(=O)NCCOC)c(C)n1CC	11%[59 µM]	-4%	6%	-8%	-11%
Cc1ccc(NS(=O)(=O)c2ccc3c(c2)[C@H]2C=CC[C@H]2[C@@H](c2ccc(F)cc2)N3)cc1C	5.6µM*	1%	u	-8%	u
Cn1c(N)c(C(=O)COC(=O)C2(c3ccc(Cl)cc3)CCCC2)c(=O)n(C)c1=O	-2%[12.7 µM]	u	-6%	-6%	3.2µM*
OC(c1cccc(Cl)c1)c1ncc(-c2ccccc2Cl)[nH]1 (stereo not given)	x	12%	x	x	x
O=C(NCc1ccc(Cl)cc1)C1CCN(C(=O)Cc2ccccc2)CC1	-5%	-8%	50µM*	33%	-5%
